{"source": "PubChem BioAssay AID2472", "about": "(National Center for Advancing Translational Sciences (NCATS), 2010)", "note": "Where “and” joins values, the source holds several entries; their conditions need not be identical. Equal entries are not always repeated. Screen size: about 290,000 compounds; about 2,000 (0.69%) were called active. The full list was thinned out, with actives kept by preference. A number with no mark means an inactive call. No stated cut-off is given here; in the data, active means activity change below about -30%; inactive means the rest, inconclusive results apart. On the % scale 0 is the no-effect control and ±100 the full control effect."}
{"assay": "qHTS Assay for Inhibitors of Fructose-1,6-bisphosphate Aldolase from Giardia Lamblia: Coupling assay counterscreen", "settings": "coupling enzyme system counterscreen, AmpLite Red fluorescence; at 58.2 µM (top of the series)", "source_text": "MLPCN Grant: MH085699-01 Assay Provider: Osnat Herzberg, University of Maryland NCGC Assay Overview: The objective of this project is to obtain compounds that inhibit Giardia lamblia growth. G. lamblia is a human pathogen which afflicts impoverished nations; it is the most common cause of outbreaks of diarrhea in the United States. During the course of our study of potential drug targets in Giardia, we have identified the Class II (Zn2+ functions in electrophilic catalysis) fructose-1,6-bisphosphate aldolase (FBPA) as an excellent candidate for drug targeting. FBPA is a key glycolytic pathway enzyme, essential for G. lamblia survival. The human FBPA belongs to the Class I aldolases, which have a different substrate binding site structure and a radically different catalytic mechanism (employing a lysine-Schiff base intermediate). Therefore, affinity-based or mechanism-based inhibitors of the Giardia FBPA are expected not to interfere with the catalytic function of the human FBPA. A glyceraldehyde-3-phosphate dehydrogenase/triose phosphate isomerase/NAD/arsenate coupled assay was adapted to the 1536-well HTP format for use in the primary screen. This was done by coupling it to a diaphorase/resazurin/resorufin reaction that can be monitored by fluorescence (excitation, 544 nm; emission, 590 nm). Compounds identified in this screen will be further evaluated by coupling the […]/triose phosphate isomerase/NADH assay to a phenazine methosulfate/tetranitroblue tetrazolium color reaction. False positives due to the dehydrogenases and diaphorase inhibition will be eliminated, and selectivity assay will triage inhibitors of mammalian triose phosphate isomerase and the Class I FBPA. G. lamblia FBPA inhibitors identified by the in vitro analyses will be examined for growth inhibition of Giardia trophozoites, and for cytotoxicity in human cells. This assay specifically addresses whether activity observed in the primary screen (AID 2451) is related to inhibition of the coupling assay used, as opposed to inhibition of aldolase. Actives in this assay are considered inconclusive for activity against aldolase.\nNCGC Assay Protocol: Step,Parameter,Value,Description 1,Coupling enzyme reagent,2 uL,glyceraldehyde-3-phosphate 2,Compound,23 nL,3.68 nM-57.5 uM final concentration 3,Time,10 min,RT Incubation 4,Substrate/detection Reagent,2 uL,Substrate + enzyme coupling system + AmpLite Red kit 5,Time,20 min,RT Incubation 6,Detector,525 nm/598 nm (Fluorescence),ViewLux Fluorescence Read (Read 1) Notes: 1,Medium-binding black solid-bottom Kalypsys plates. FRD or Kalypsys dispenser. 2,Compound Library (10 mM ,1:5 dilution). Pin-transferred for a [final] range of 3.68 nM-57.5 uM. 3,RT incubation 4,FRD or Kalypsys dispenser, 2 uL of reaction mixture. Bottle kept at 4C and covered in foil to protect from light. 5,RT incubation 6,ViewLux Protocol 1194; Excitation filter wheel A (525/20 Pol; BODIPY TMR FP), Emission filter wheel B (598/25 S; BODIPY TMR FP S). Keywords: Fructose-bisphosphate aldolase, FBPA , Giardia lamblia , Giardia, HTS, Inhibitors"}
{"smiles": "CN(CCC(=O)Nc1cc(S(=O)(=O)N(C)C)ccc1Cl)CC(=O)Nc1ccc(F)cc1", "activity change, negative = inhibition": "0.642%"}
{"smiles": "Nc1ccc2nc3c(=O)[nH]c(=S)[nH]c3nc2c1", "activity change, negative = inhibition": "-35.7% (active)"}
{"smiles": "CC1C(=O)C(C)C(c2ccc(O)cc2)NC1c1ccc(O)cc1", "note": "(stereo not given)", "activity change, negative = inhibition": "-1.45%"}
{"smiles": "CC1(c2ccc3ccccc3c2)NC(=O)N(CC(N)=O)C1=O", "note": "(stereo not given)", "activity change, negative = inhibition": "-1.62%"}
{"smiles": "COc1cnc(SCc2ccc(Cl)c(Cl)c2)nc1Cl", "activity change, negative = inhibition": "1.35%"}
{"smiles": "CNC(=O)N1c2ccccc2C=Cc2ccccc21", "activity change, negative = inhibition": "-0.0842%"}
{"smiles": "COC(=O)C1=C(C)N(Cc2ccccc2)C2=C3C(=O)N(c4ccccc4)C(=O)C3[C@@](O)(C(=O)OC)C(=O)N2C1c1ccccc1", "note": "(stereo not given in full)", "activity change, negative = inhibition": "1.55% and 0.598%"}
{"smiles": "Cc1ccc(OCc2nnc(SC3CCc4ccccc4C3=O)n2C)cc1", "note": "(stereo not given)", "activity change, negative = inhibition": "-79.8% (active)"}
{"smiles": "CCCCN=C1C([N+](=O)[O-])=CC=C2C1=NC1(CCCCC1)N2O", "activity change, negative = inhibition": "-41.7% (active)"}
{"smiles": "C=CCn1c(CNC(=O)c2ccco2)nnc1SCC(=O)c1ccc(OC)cc1", "activity change, negative = inhibition": "1.42%"}
{"smiles": "O=C(Nc1nnc(S(=O)(=O)N2CCCCCC2)s1)c1cccc(Br)c1", "activity change, negative = inhibition": "-13.3%"}
{"smiles": "CCCN1[C@H](C(=O)OC)C[C@@]2(O)[C@@H](O)[C@@H](O)[C@@H](O)C[C@@H]12", "activity change, negative = inhibition": "-12.1%"}
{"smiles": "NCCCNCCCCN(CCCN)/[N+]([O-])=N/O", "activity change, negative = inhibition": "1%"}
{"smiles": "CCCCn1c(SCC(=O)NCC2CCCO2)nc2ccc(N3CCOCC3)cc2c1=O", "note": "(stereo not given)", "activity change, negative = inhibition": "-43.6% (active)"}
{"smiles": "CNC(=O)C1(C)C=CC2(CCCCC2)N1C(C)=O", "note": "(stereo not given)", "activity change, negative = inhibition": "-1.27%"}
{"smiles": "Cc1noc(C)c1C(=O)N1CCOCC1", "activity change, negative = inhibition": "0.778%"}
{"smiles": "COc1ccc(-c2nc3c(c4c2C[C@H](c2ccccc2)OC4)CN(C(=O)c2ccco2)CC3)c(C)c1", "activity change, negative = inhibition": "-0.274%"}
{"smiles": "COC(=O)C1=C(C(=O)OC)[C@@H]2N(C)c3ccccc3[C@@]23C[C@@H](C(=O)OC)N(S(=O)(=O)c2cccs2)C3=N1", "activity change, negative = inhibition": "-0.105%"}
{"smiles": "Clc1ccccc1CSc1nnc(-c2ccco2)c(-c2ccco2)n1", "activity change, negative = inhibition": "-6.43%"}
{"smiles": "Cc1ccc(CNC(=O)Cn2cnc(S(=O)(=O)N3CCCCC3)c2)o1", "activity change, negative = inhibition": "0.0578%"}
{"smiles": "CCCCN1C(=O)/C(=C(/C#N)C(N)=O)c2ccccc21", "activity change, negative = inhibition": "-19.4%"}
{"smiles": "CC1(C)c2[nH]c3ccccc3c2C[C@H]2C(=O)N(N)CC(=O)N21", "activity change, negative = inhibition": "2.07%"}
{"smiles": "CCOC(=O)c1cc2occc2n1CC(=O)NC1CCC(C)CC1", "note": "(stereo not given)", "activity change, negative = inhibition": "-0.298%"}
{"smiles": "Cc1ccc(CSCCNC(=O)CN(c2ccc(F)cc2)S(C)(=O)=O)cc1", "activity change, negative = inhibition": "-1.38%"}
{"smiles": "COc1cc(N=Cc2c(O)[nH]c3ccccc23)cc(OC)c1OC", "activity change, negative = inhibition": "-1.7%"}
{"smiles": "CCOC(=O)CCc1c(C)c(C#N)c2[nH]c3ccccc3n2c1=O", "activity change, negative = inhibition": "-41.6% (active)"}
{"smiles": "O=C1C2C3C=CC(C3)C2C(=O)N1c1ccc(-c2nc3ccccc3c(=O)o2)cc1", "note": "(stereo not given)", "activity change, negative = inhibition": "-9.8%"}
{"smiles": "CCN(CC)c1ccc2oc(=O)c(C)nc2c1", "activity change, negative = inhibition": "-46.3% (active)"}
{"smiles": "Cc1nc(Nc2ccccc2F)c2nnn(Cc3ccccc3Cl)c2n1", "activity change, negative = inhibition": "1.81%"}
{"smiles": "CCOC(=O)c1cc2occc2n1CC(=O)N1CCN(C(=O)c2ccco2)CC1", "activity change, negative = inhibition": "2.42%"}
{"smiles": "Cc1cc(C)cc(C#CC2C=CC(Oc3ccc(C4CCCC4)cc3)C(CO)O2)c1", "note": "(stereo not given)", "activity change, negative = inhibition": "-0.466%"}
{"smiles": "CN(C)c1ccc(-c2nc(NCCN3CCOCC3)c3ccccc3n2)cc1", "activity change, negative = inhibition": "-0.456%"}
{"smiles": "O=C(NC1CC1)C1=C[C@H](c2c[nH]c3ccccc23)C[C@H](OCc2ccc(CO)cc2)O1", "activity change, negative = inhibition": "-9.68%"}
{"smiles": "CN(C)/C=C1/Nc2ccccc2C1=O", "activity change, negative = inhibition": "-30.5% (active)"}
{"smiles": "CCOC(=O)c1ccccc1CN1C(=O)c2ccccc2S1(=O)=O", "activity change, negative = inhibition": "-1.95%"}
{"smiles": "O=C1C[C@@H](c2ccc3ccccc3c2)N1S(=O)(=O)c1ccccc1[N+](=O)[O-]", "activity change, negative = inhibition": "11.1%"}
{"smiles": "Cc1cc(C(=O)N/N=C/c2ccccn2)c2ccccc2n1", "activity change, negative = inhibition": "0.262%"}
{"smiles": "CCc1ccccc1NC(=O)CN(C)C(=O)COc1ccc(C)nc1[N+](=O)[O-]", "activity change, negative = inhibition": "-2.08%"}
{"smiles": "CCCCN(CC)C(=O)C1CCCN(S(=O)(=O)c2cccc3nsnc23)C1", "note": "(stereo not given)", "activity change, negative = inhibition": "-1.17%"}
{"smiles": "O=C(CN1C(=O)c2ccccc2C1=O)NCc1ccc(C(=O)O)cc1", "activity change, negative = inhibition": "0.209%"}
{"smiles": "CCOC(=O)c1cc2n(c1N)-c1ccccc1C2=O", "activity change, negative = inhibition": "-30.6% (active)"}
{"smiles": "O=C(NCc1ccccn1)c1ccc2nc(-c3ccco3)c(-c3ccco3)nc2c1", "activity change, negative = inhibition": "-38.7% (active)"}
{"smiles": "CCOc1ccc(N(C)Cc2cc(=O)oc3ccc(OC)cc23)cc1", "activity change, negative = inhibition": "-3.63%"}
{"smiles": "C[C@H]1Cc2c(-c3ccccc3)nc3c(c2CO1)CN(S(=O)(=O)c1ccc(Cl)c2nonc12)CC3", "activity change, negative = inhibition": "2.12%"}
{"smiles": "CC(C)CNC(=S)NC(=O)c1ccc(Cl)cc1", "activity change, negative = inhibition": "-5.21%"}
{"smiles": "CSC(=S)N/N=C/c1c[nH]c2ccccc12", "activity change, negative = inhibition": "-0.216%"}
{"smiles": "CC(=O)n1c(C=Nc2ccccc2)c(O)c2ccccc21", "activity change, negative = inhibition": "0.601%"}
{"smiles": "COCCNC(=O)c1ccc(Cn2c(SCC(=O)NCC3CCCO3)nc3ccc(Br)cc3c2=O)cc1", "note": "(stereo not given)", "activity change, negative = inhibition": "0.29%"}
{"smiles": "Oc1cc(O)c2c(c1)OC(c1ccc(O)c(O)c1)C(O)C2", "note": "(stereo not given)", "activity change, negative = inhibition": "-34.5% (active)"}
{"smiles": "CCCCn1c(SCC(=O)N2CCOCC2)nc2c1c(=O)n(C)c(=O)n2C", "activity change, negative = inhibition": "-0.5%"}
{"smiles": "COC(=O)C/C=C/[C@@H](C)[C@H](NC(=O)OCC(Cl)(Cl)Cl)c1ccccc1", "activity change, negative = inhibition": "-1.95%"}
{"smiles": "N#CC1=C(N)Oc2[nH]c(=S)[nH]c(=O)c2C12C(=O)Nc1ccccc12", "note": "(stereo not given)", "activity change, negative = inhibition": "-33.1% (active)"}
{"smiles": "NC(=O)C1CCN(C(=O)CC2C(=O)NCCN2Cc2cccc(Oc3ccccc3)c2)CC1", "note": "(stereo not given)", "activity change, negative = inhibition": "-8.79%"}
{"smiles": "N#CC1=C(N)Oc2n[nH]c(CSc3ccccc3)c2C12C(=O)Nc1ccccc12", "note": "(stereo not given)", "activity change, negative = inhibition": "-1.05%"}
{"smiles": "O=C(CCCn1c(SCC(=O)c2ccccc2)nc2ccccc2c1=O)NCC1CCCO1", "note": "(stereo not given)", "activity change, negative = inhibition": "-0.079%"}
